# High-throughput results: PubChem, several laboratories
# SMARCA2 activ: activators of SMARCA2 function. MG213 cells, MMTV-luciferase reporter, dexamethasone, overnight. activation, % at 9.1 µM. actives 1% (n = 370,000). AID 652017; in the data active = activation above about 7.8%
# MsrA inh: inhibitors of bovine MsrA. inhibition, % at 15.5 µM. actives 0.75% (n = 360,000). purified bovine MsrA, absorbance read-out
# ABCB6 inh MLPCN: blocks the human ABCB6 transporter; Q9NP58; actives 0.19% (n = 360,000); AID 602162; fluorescence ratio to DMSO, % at 10 µM; K562-ABCB6 porphyrin accumulation, flow cytometry, 1 h; stronger effect = lower value;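 active = fluorescence ratio to DMSO below 75%, the collection mean minus 3 SD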;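 note: signal is porphyrin accumulated inside mitochondria; lower ratio means ABCB6 inhibition with less porphyrin fluorescence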
# Target sequence (Q9NP58 whole entry, looked up): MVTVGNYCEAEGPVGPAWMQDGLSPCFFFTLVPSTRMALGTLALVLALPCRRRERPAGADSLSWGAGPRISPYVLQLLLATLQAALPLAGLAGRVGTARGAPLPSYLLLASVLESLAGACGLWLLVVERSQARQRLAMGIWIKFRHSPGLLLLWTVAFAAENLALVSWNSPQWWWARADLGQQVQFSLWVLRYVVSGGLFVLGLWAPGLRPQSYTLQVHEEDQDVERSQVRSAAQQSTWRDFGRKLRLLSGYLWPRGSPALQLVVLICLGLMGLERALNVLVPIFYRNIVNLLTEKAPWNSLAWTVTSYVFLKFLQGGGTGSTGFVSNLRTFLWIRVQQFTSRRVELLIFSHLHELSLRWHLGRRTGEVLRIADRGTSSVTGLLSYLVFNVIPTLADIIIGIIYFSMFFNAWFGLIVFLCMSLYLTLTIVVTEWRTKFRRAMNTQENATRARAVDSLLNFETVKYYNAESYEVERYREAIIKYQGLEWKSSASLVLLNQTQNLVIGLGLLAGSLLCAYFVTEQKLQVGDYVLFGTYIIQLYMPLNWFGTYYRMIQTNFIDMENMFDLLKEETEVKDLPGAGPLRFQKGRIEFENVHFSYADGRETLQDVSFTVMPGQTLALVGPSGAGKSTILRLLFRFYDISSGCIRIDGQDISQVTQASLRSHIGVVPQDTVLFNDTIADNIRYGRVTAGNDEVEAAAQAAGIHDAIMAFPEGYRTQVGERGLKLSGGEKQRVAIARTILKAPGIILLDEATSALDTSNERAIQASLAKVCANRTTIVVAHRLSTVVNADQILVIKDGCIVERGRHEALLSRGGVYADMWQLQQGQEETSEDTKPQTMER
# MsrA act: activates bovine MsrA enzyme | activation, % at 10.6 µM | actives 0.3% (n = 360,000) | AID 602163 | purified bovine MsrA, absorbance read-out; in the data active = activation above about 7.5%
# MsrA conf: bovine MsrA inhibition, confirmed | shares compounds with MsrA inh | purified bovine MsrA, absorbance read-out | inhibition, % at 15.5 µM | actives 41% (n = 2,300) | AID 651822;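 note: coupled to thioredoxin reductase with NADPH and selenocystamine and DMSO as substrate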
# SMARCA2 act conf: confirmation of SMARCA2 (BRM) function activators; MG213 cells, MMTV-luciferase with dexamethasone, luminescence, overnight; MG213 cells expressing E1A, Rb sequestered; DMSO wells 0%, reference activator 100%; shares compounds with SMARCA2 activ; actives 30% (n = 3,500); activation, % at 9.1 µM;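 active = activation above its plate's cutoff, the mean activation of tested wells plus 3 SD, cut at about 7.9% in these data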
# VP16 Luc act: GAL4-VP16 reporter activation counter-screen; shares compounds with SMARCA2 activ; actives 41% (n = 3,500); HEK293 GAL4-VP16 pG5luc reporter, luciferase luminescence; scaled: DMSO wells 0%, SAHA wells 100%; activation, % at 9.1 µM;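 active = activation above the solvent-only control well mean plus 3 SD, averaged across control plates, cut at about 5.2% in these data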
# Numbers stand for hits; - = inactive; . = not tested or not shown. Rows were chosen to be rich in hits. Some 2.1% of all compounds tested hit in one or more screens of this group. Cut-off read from the data, not from the text of the source, unless noted: active = inhibition above about 4.5%; inactive = the rest.
SMILES,SMARCA2 activ,MsrA inh,ABCB6 inh MLPCN,MsrA act,MsrA conf,SMARCA2 act conf,VP16 Luc act
COc1cc(-c2cnc3c(NC=O)cc(-c4ccccc4Cl)cn23)cc(OC)c1OC,-,-,-,-,.,.,.
O=C(CN(c1cccc([N+](=O)[O-])c1)S(=O)(=O)c1ccccc1)NCc1ccccc1,-,-,-,-,.,.,.
CC(=O)NC1(C(F)(F)F)C(=O)Nc2c1c(=O)n(C)c(=O)n2C (stereo not drawn),-,-,-,-,.,.,.
N#Cc1ccc(Cn2ccc3ccc(-c4ccc5ccn(C(=O)C6CCCCC6)c5c4)cc32)cc1,-,.,.,.,.,.,.
COc1ccc(NC(=O)NCCC2=CCCCC2)cc1,-,-,-,-,.,.,.
CC(CN1C(C)CCCC1C)OC(=O)c1ccccc1F (stereo not drawn),9.2,-,-,-,.,-,-
Cc1csc2c(=O)sc(NC(=O)c3ccc(F)cc3)nc12,-,-,-,-,.,.,.
Cc1nc(Nc2ccncc2)c2oc3ccccc3c2n1,10.2,5.4,-,-,-,19.5,-
Cc1cccc(NC(=O)/C=C/c2cccs2)n1,11.6,5.0,-,-,-,8.2,7.9
CC(C)C[C@H]1CN(CCCC[C@H]2CNC(=O)C(=O)N2CCC2CCCCC2)C(=O)C(=O)N1CCC1CCCCC1,-,-,-,-,.,.,.
COc1ccc(Oc2cc(F)nc(N)n2)cc1,-,-,-,-,.,.,.
Cc1[nH]c2ccccc2c1/C=N/NC(=O)c1ccc(N)cc1,9.3,5.5,-,-,4.7,-,-
CC(=O)Nc1ccc(NC(=O)c2c(-c3ccccc3Cl)noc2C)c(C)c1,-,-,-,-,.,.,.
COc1ccccc1NS(=O)(=O)c1cc(NC(=O)c2ccc(NC(C)=O)cc2)ccc1N1CCOCC1,18,-,-,-,.,16,-
Cc1ccc(S(=O)(=O)N2CCC(c3nc4ccccc4o3)CC2)s1,-,.,.,.,.,.,.
CCn1c(SCC(=O)c2ccc(-c3ccccc3)cc2)nnc1-c1ccccc1OC,-,.,.,.,.,.,.
COc1cc2c(cc1OC)-c1cc(Nc3ccccc3Br)nc(=O)n1CC2,12.7,7.5,-,-,-,8.6,15.6
COCc1nnc(NC(=O)c2sc3ccccc3c2Cl)s1,9.8,5.0,-,-,-,16.8,7.5
O=C(N/N=C/c1ccc2c(c1)OCO2)c1ccc2c(c1)OCCO2,10.0,4.9,-,-,-,-,-
O=C1c2cccc3c([N+](=O)[O-])ccc(c23)C(=O)N1c1ccccn1,14.2,9.2,-,-,6.0,-,6.5
O=C(COC(=O)c1ccc(Sc2ncn[nH]2)c([N+](=O)[O-])c1)Nc1ccc(Cl)cc1,-,.,.,.,.,.,.
Cc1ccccc1NC(=O)Cn1nnc(-c2ccncc2)n1,-,.,.,.,.,.,.
O=C(N/N=C/c1ccc2c(c1)OCO2)c1cccs1,9.2,6.1,-,-,-,10.8,7.8
O=C(N=Nc1c(O)[nH]c2ccccc12)c1ccco1,8.2,6.8,-,-,5.0,23.3,9.8
CCN(C[C@H]1N[C@@](Cc2ccccc2)(C(=O)OC)[C@H]2C(=O)N(Cc3ccccc3)C(=O)[C@@H]12)S(=O)(=O)c1ccccc1,-,-,-,-,.,.,.
SMILES,SMARCA2 activ,MsrA inh,ABCB6 inh MLPCN,MsrA act,MsrA conf,SMARCA2 act conf,VP16 Luc act
COc1cc(/C=N/NS(=O)(=O)c2ccc3ccccc3c2)ccc1OCc1ccc(C(=O)O)cc1,-,-,-,-,.,.,.
C/C(=N/NC(=O)c1ccco1)c1ccc(NC(=O)c2ccc(F)cc2)cc1,-,-,-,-,.,.,.
CC(=O)Nc1ccc2ccccc2c1,.,.,-,-,.,.,.
OCCCN=c1cc(-c2ccccc2)oc2ccc(Cl)cc12,12.4,4.8,-,-,-,37.1,6.3
CCc1nc2ccc(C(=O)NCCc3ccccn3)cn2c1N(C)Cc1ccc(N(C)C)cc1,-,-,-,-,.,.,.
CN(C)/C=N/c1ncc(C(=O)c2ccccc2)s1,13.5,5.6,-,-,4.7,8.7,8.1
Cc1nn(C)cc1CNC(=O)Nc1ccc(Cl)c(Cl)c1,8.0,-,-,-,.,-,6.9
COc1ccc(NC(=O)CSc2nc3ccccc3n2-c2ccccc2)c([N+](=O)[O-])c1,-,-,-,-,.,.,.
C/C(=N/NC(=O)c1ccco1)c1cccnc1,8.3,-,-,-,.,-,-
O=C1NC(=O)/C(=C\c2ccc(OCc3cccc(C(=O)O)c3)c(Cl)c2)N1,9.0,5.3,-,-,-,-,8.4
O=C(COc1ccc(F)cc1)N1CCC(c2ccccc2)C1 (stereo not drawn),8.4,-,-,-,.,-,7.9
